This is an account of results in PubChem BioAssay (NCI).

What all share (experiment): NCI-60 one-dose screen, 48 h (100 = growth as untreated, 0 = no growth, -100 = all killed)
Settings in all cases: 10 µM unless noted

For experiment [1], the system named is RPMI-8226 leukemia.
Experiment [2] concerns OVCAR-8 ovarian.
The subject of experiment [3] is OVCAR-5 ovarian.
Experiment [4] has as its system OVCAR-4 ovarian.
The subject of experiment [5] is SK-OV-3 ovarian.
In experiment [6] the test system is OVCAR-3 ovarian.
In experiment [7] the test system is HS 578T breast.
Experiment [8] relates to NCI/ADR-RES ovarian.
Experiment [9] deals with IGROV1 ovarian.

The structures appear in SMILES notation. About 83,000 compounds went through this panel and 20% of them were active in at least one assay; those are over-represented in the sample as a whole.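 96-well plates, one dose, 48 hours. Percent growth reported; active if below 10.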 Unmarked numbers belong to inactive results. Calls of active or inactive are those of the source.

As for `CCC1C[N+]2=C(c3cc(OC)c(OC)cc3CC2)c2c1cc1n2CCc2cc(OC)c(OC)cc2-1` (configuration not stated), the growth in experiment [1] was 11.6%; in [2], 32.4%; in experiment [3], 79.7%; in [4], 14.7%; in experiment [5], 94.9%; in experiment [6] it was 10%. In addition, the growth in experiment [7] was 42.4%; in [8], 101%.

As for `CC(C)=CCCC(C)C1=C(O)C(=O)C(C)=CC1=O` (configuration not stated), the growth was -34.2% (active) in experiment [1]; 97.4% in [3]; -75.7% (active) in [9]; -12.5% (active) in experiment [6]; 94.4% in [7]; 95% in [8].

On to `CCc1cccc(CC)c1N1C(=O)C=CC1=O`, for which the growth in [2] is 112%; in [4], 111%; in experiment [5] it was 121%; in experiment [6], 97%; in experiment [7], 108%; in [8] it was 118%.

In the case of `Cc1cc(C)c(C#N)c(Sc2nc(C)c([N+](=O)[O-])c(C)c2C#N)n1`, the growth in [1] is 48.7%; in experiment [2] it was 77.2%; in experiment [3], 90.1%; in [4] it was 66.6%; in [9], 82.9%; in experiment [6], 68.6%. For the same compound, the growth in experiment [7] is 118%; in experiment [8], 77.9%.

Take `CN(C)c1ccc(/C=C/c2nccc3ccccc23)cc1`: the growth in experiment [1] was 72%; in experiment [2] it was 87.9%; in experiment [4] it was 103%; in [9], 78.5%; in experiment [6], 81.6%; in experiment [7], 94.1%. Also, the growth in experiment [8] is 78.4%.

Consider `CC(C)(C)c1ccc(CCO)cc1`, for which the growth in experiment [1] is 112%; in experiment [2] it was 95.8%; in experiment [3], 91.4%; in [4], 99.4%; in experiment [5], 100%; in [6] it was 116%. Besides, the growth in [7] was 135%; in [8], 101%.

Consider `O=C(c1ccc(O)c(Br)c1)c1ccc(O)c(Br)c1`, for which the growth in experiment [1] was 99.5%; in [2] it was 106%; in [4], 103%; in [5] it was 116%; in experiment [9] it was 114%; in experiment [6] it was 114%. Besides, the growth is 113% in experiment [7] and 105% in [8].

As to `O=C1C=CC(=O)N1c1ccc(O)cc1`, the growth in experiment [1] is 91.9%; in [2] it was 109%; in experiment [3] it was 105%; in experiment [4], 103%; in [5], 106%; in experiment [6], 119%. The growth is 118% in experiment [7] and 106% in experiment [8].

As to `CCOC(=O)c1[nH]c(C#N)c(C(=O)OCC)c1C`, the growth was 94.8% in experiment [2]; 97.7% in experiment [4]; 117% in [5]; 101% in experiment [9]; 114% in experiment [6]; 124% in experiment [7]. Moreover, the growth in experiment [8] was 106%.

For the compound `COc1ccc(/C=C2/C(=O)ON=C2C)cc1`, the growth is 99.1% in [1]; 105% in [2]; 115% in [4]; 115% in [9]; 111% in experiment [6]; 102% in experiment [7]. Further, the growth in experiment [8] is 115%.

`Cc1ccc2cccc(OC(=O)Nc3cccc(C(F)(F)F)c3)c2n1`: the growth in experiment [2] is 53.5%; in experiment [4], 73%; in experiment [5] it was 108%; in experiment [9] it was 58.2%; in experiment [6] it was 32.3%; in experiment [7], 100%. For the same compound, in [8], the growth is 58.9%.

`COc1cc(OC)c(/C=C/c2c3ccccc3cc[n+]2C)c(OC)c1`: the growth is 6.51% (active) in [1]; 5.21% (active) in experiment [2]; 56.5% in experiment [3]; 24.9% in [4]; 13.2% in experiment [9]; 5.9% (active) in [6]. Further, the growth in experiment [7] is 46.3%; in [8], 96.6%.

As for `CCCCCCCCCCCC[n+]1ccccc1` (tested in a mixture with another compound), the growth was -56.2% (active) in experiment [1]; -30.2% (active) in experiment [2]; -22.6% (active) in experiment [3]; 4% (active) in experiment [4]; -18.4% (active) in [5]; -63.1% (active) in [6]. Besides, the growth in experiment [7] was -28.7% (active); in experiment [8], 55.3%.

On to `O=C(Cc1nc2cc(Cl)c(Cl)cc2nc1CC(=O)c1ccccc1)c1ccccc1`, for which the growth in [1] is 25.7%; in experiment [2], 73.3%; in experiment [3], 77.5%; in experiment [4], 74.4%; in experiment [9], 61%; in experiment [6], 81.5%. Besides, the results for the growth in [7] and in [8] were 58.8% and 74.6%, respectively.

Regarding `CCCCCCCCCCCC[S+](C)CC(=O)[O-]` (configuration not stated), the growth in [1] is 26.6%; in experiment [2], 45.5%; in [3], 56.5%; in experiment [4], 48.1%; in experiment [9], 12.8%; in [6], 57.6%. The growth in experiment [7] was 36.7%; in experiment [8], 99.8%.
